Experimental data taken from PubChem BioAssay (EPA / NIEHS).
Calls of active or inactive are those of the source. Rule for the calls: active = hit-call score of the fitted dose curve at least 0.9, where 1 is the maximum; inactive = score below 0.9.

Assay: CCTE_Shafer_MEA_dev_per_network_spike_spike_number_mean: CCTE's Neural Network Formation Assay for Mean Number of Spikes in a Network Spike, Shafer Lab (AID 2284053)
Experimental: CCTE_Shafer_MEA_dev assay is conducted using Axion Biosystems 48 well microelectrode array (MEA) plates and Maestro recording system. Each well of the MEA plate contains a grid of 16 microelectrodes embedded in the culture surface. Electrically active cells, such as neurons, can be cultured over the electrodes, and electrical activity in these cells can be recorded extracellularly. The spontaneous firing of neurons is captured from each electrode on a microsecond timescale providing both temporally and spatially precise data. […] The CCTE_Shafer_MEA_dev assay uses primary cultures of rat cortical neurons. Recordings are made on days post-plating 5, 7, 9 and 12. As these cultures mature over time, neural networks develop functional activity and form cohesive networks in which electrical activity can be highly coordinated. CCTE_Shafer_MEA_dev_per_network_spike_spike_number_mean is 1 of 19 assay components of the CCTE_Shafer_MEA_dev assay. It measures the average number of spikes (action potential firings) in a network spike (temporally-clustered group of spikes across multiple electrodes) as the number of spikes that occur within a 0.05 s time window at the peak of a network spike divided by the total number of network spikes during a recording in a microelectrode array (MEA) using Axion Biosystems Maestro 768 channel amplifier with the AxIS adaptive spike detector. To collapse across multiple recordings made on days post-plating 5, 7, 9 and 12, the trapezoidal area-under-the-curve of the component is calculated.Data from the assay component CCTE_Shafer_MEA_dev_per_network_spike_spike_number_mean was analyzed into 1 assay endpoint. This assay endpoint, CCTE_Shafer_MEA_dev_per_network_spike_spike_number_mean, was analyzed in the negative analysis fitting direction relative to DMSO as the negative control and baseline of activity. Using a type of functional reporter, gain or loss-of-signal activity can be used to understand electrical activity.
On the day prior to culture, each well was coated thoroughly with 150 uL of 0.05% polyethyleneimine (PEI, Sigma Cat P3143) in 50 mM HEPES (Sigma Cat H7523) at a pH of 8. The plate was incubated at 37C for one hour. PEI was rinsed out with 500 uL of sterile water three times. Plates were stored at 4C until the day of culture. This culture was plated at a seeding density of 1.5 x 10^5 cells/well on a 48-well MEA plate, prepared as described above. Cells were administered via a 25 uL media/laminin ([…]; Sigma Cat L2020-1MG) drop directly onto the microelectrode array, as adding the cells with the laminin results in better attachment than pre-coating with laminin. After 2 hours, an additional 475 uL of cortical media was added and the cells returned to the incubator. Exposure starts at day 0 of plating and is continued over twelve days of network development until the experiment is terminated. Cells are fed with fresh medium on DIV 5 and 9, following the recordings on those days. The entire volume of media in the well is exchanged and any vehicle or compound treatment is renewed. Complete details are found in OP-NHEERL/ISTD/SBB/TJS/2015-03-r0 (available on request, email shafer.tim@epa.gov). Measurement of the electrical activity is non-invasive, and recordings can be made from the same plate over multiple different days of the culture. In cortical neurons, this allows for the measurement of extracellular action potentials over the period during which networks form in the MEA plate.

SMILES | outcome | AC50
O=P(OC(CCl)CCl)(OC(CCl)CCl)OC(CCl)CCl | inactive | –
Cn1c(=O)c2c(ncn2C)n(C)c1=O | inactive | –
CCC(C)(C)C(=O)O[C@H]1C[C@@H](C)C=C2C=C[C@H](C)[C@H](CC[C@@H]3C[C@@H](O)CC(=O)O3)[C@H]21 | – | 1.1 µM (active)
CNCc1ccc(NC(=O)c2c[nH]c3c2C(=O)CCC3)cc1 | – | 2.49 µM (active)
CC[C@H]1OC(=O)[C@H](C)[C@@H](O[C@H]2C[C@@](C)(OC)[C@@H](O)[C@H](C)O2)[C@H](C)[C@@H](O[C@@H]2O[C@H](C)C[C@H](N(C)C)[C@H]2O)[C@](C)(O)C[C@@H](C)C(=O)[C@H](C)[C@@H](O)[C@]1(C)O | inactive | –
NC(=O)NO | inactive | –
CC[C@H](C)C(=O)O[C@H]1C[C@@H](C)C=C2C=C[C@H](C)[C@H](CC[C@@H]3C[C@@H](O)CC(=O)O3)[C@H]21 | – | 2.22 µM (active)
Nc1nc2ncc(CNc3ccc(C(=O)N[C@@H](CCC(=O)O)C(=O)O)cc3)nc2c(=O)[nH]1 | inactive | –
COc1ccc(-n2nc(C(F)F)cc2-c2ccc(S(C)=O)cc2)cc1 (stereo not given) | inactive | –
O=C1CCC(N2C(=O)c3ccccc3C2=O)C(=O)N1 (stereo not given) | inactive | –
